The record followed here is PubChem BioAssay (Tox21).

A short description of test [1]: qHTS assay to test for compound auto fluorescence at 535 nm (green) in HEK293 cells (AID 720680). On the technique in general: Quantitative high-throughput screening tests each substance at several concentrations.
The nature of test [2]: qHTS assay to test for compound auto fluorescence at 460 nm (blue) in HEK293 cell free culture (AID 720681). Summed up: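 Test compounds were pinned into cell-free culture medium (DMEM with 10% FBS) and fluorescence was read directly at Ex/Em 405/460 nm. Signals were expressed as fluorescence equivalents of triamterene, with DMSO vehicle as control.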
A short description of test [3]: qHTS assay to test for compound auto fluorescence at 535 nm (green) in HEK293 cell free culture (AID 720682). Summed up: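 DMEM + 10% FBS, cell-free; cpd or DMSO pinned in; Ex485/Em535 read; output as fluorescein-equivalent signal.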
Test [4] can be described thus: qHTS assay to test for compound auto fluorescence at 590 nm (red) in HEK293 cell free culture (AID 720683). Summed up:
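Tox21 10K library compounds were pinned into cell-free DMEM with 10% FBS and fluorescence was read at excitation 540 nm. Activity is expressed as Rose Bengal sodium equivalency.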

The nature of test [5]: qHTS assay to test for compound auto fluorescence at 590 nm (red) in HepG2 cell free culture (AID 720684). Summed up:
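Red fluorescence (540 nm excitation, 590 nm emission) was measured after compound transfer into cell-free MEM supplemented with 10% FBS. Values are equivalencies against Rose Bengal sodium.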

Test [6] can be described thus: qHTS assay to test for compound auto fluorescence at 460 nm (blue) in HepG2 cell free culture (AID 720685). Summed up: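 Compound (23 nL) or DMSO pinned into cell-free MEM with 10% FBS; blue fluorescence read at 405/460 nm excitation/emission, expressed as auto-fluorescence equivalency to triamterene.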
The nature of test [7]: qHTS assay to test for compound auto fluorescence at 535 nm (green) in HepG2 cell free culture (AID 720686).
Test [8] has as its target Glucocorticoid receptor (Homo sapiens) (UniProt P04150). Description: qHTS assay to identify small molecule agonists of the glucocorticoid receptor (GR) signaling pathway (AID 720691; active = well fitted activation curve with a large enough effect in the signal ratio in the repeat runs, not every such curve was filed as active; the % refers to the signal ratio). Summed up:
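Fluorescence intensity from LiveBLAzer B/G FRET substrate (2 h, room temperature) reports beta-lactamase expression driven by the glucocorticoid response element in GR-bla HeLa cells after 18 h compound exposure at 37 C.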

For test [9] the target is unchanged. Put plainly: qHTS assay to identify small molecule antagonists of the glucocorticoid receptor (GR) signaling pathway (AID 720692; active = well fitted inhibition curve with a large enough effect in the signal ratio in the repeat runs, not every such curve was filed as active; the % refers to the signal ratio). Summed up: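 HeLa GR-bla cells; cmpd + dex 5 nM final, 18 h 37 C; LiveBLAzer B/G FRET substrate 2 h RT; fluorescence intensity read. Antagonist mode, qHTS.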
Test [10] can be described thus: qHTS assay to identify small molecule antagonists of the glucocorticoid receptor (GR) signaling pathway - cell viability counter screen (AID 720693). Also: nearly all actives have a fitted effect of over 55% in size.
Test [11] can be described thus: qHTS assay for identifying genotoxic compounds that show differential cytotoxicity against isogenic chicken DT40 cell lines with known DNA damage response pathways - wild type cell line (AID 743012). Also: nearly all actives have a fitted effect of over 60% in size. Also: potency is read from the fitted curve at half-maximal effect. Summed up: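 Wild type DT40, 300 cells/well, ~0.5 h settle at 37 C/5% CO2; compounds in DMSO added by pintool; 40 h at 37 C/5% CO2; CellTiter-Glo, 30 min RT; luminescence.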

Test [12] in a line: qHTS assay for identifying genotoxic compounds that show differential cytotoxicity against isogenic chicken DT40 cell lines with known DNA damage response pathways - Rev3 mutant cell line (AID 743014). Also: nearly all actives have a fitted effect of over 55% in size. Also: potency is read from the fitted curve at half-maximal effect.
Test [13] can be described thus: qHTS assay for identifying genotoxic compounds that show differential cytotoxicity against isogenic chicken DT40 cell lines with known DNA damage response pathways - Rad54/Ku70 mutant cell line (AID 743015). Also: nearly all actives have a fitted effect of over 60% in size. Also: potency is read from the fitted curve at half-maximal effect.
Test [14] in a line: qHTS assay to identify small molecule antagonists of the androgen receptor (AR) signaling pathway - cell viability counter screen (AID 743033; also: nearly all actives have a fitted effect of over 45% in size).
Test [15] can be described thus: qHTS assay to identify small molecule antagonists of the androgen receptor (AR) signaling pathway using the MDA cell line - cell viability counter screen (AID 743041; also: nearly all actives have a fitted effect of over 45% in size). Summed up: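 MDA-kb2 AR-luc human breast carcinoma cells (MMTV-luciferase, AR/GR responsive) were treated with compounds plus R1881 agonist for 16 h at 37 °C. Viability was read as CellTiter-Fluor fluorescence in the same wells as the reporter assay.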

Test [16] can be described thus: qHTS assay to identify small molecule antagonists of the thyroid receptor (TR) signaling pathway - cell viability counter screen (AID 743064). Also: nearly all actives have a fitted effect of over 50% in size. Summed up:
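Viability of T3-stimulated (1 nM final) GH3.TRE-Luc cells is measured by CellTiter-Fluor fluorescence after 23.5 h compound exposure at 37 °C plus 30 min reagent incubation.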

Test [17] can be described thus: qHTS assay to test for compound auto fluorescence at 460 nm (blue) in HepG2 cells (AID 720687). Summed up:
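Cells (2,000/well in MEM with 10% FBS) attached overnight at 37 C, then were exposed to compound or DMSO for 1 hr at 37 C, 5% CO2. Fluorescence read at Ex/Em 405/460 nm, expressed as triamterene-equivalent signal.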

The target in test [18] is Androgen receptor (Homo sapiens) (UniProt P10275). Put plainly: qHTS assay to identify small molecule antagonists of the androgen receptor (AR) signaling pathway (AID 743035; active = well fitted inhibition curve with a large enough effect in the signal ratio in the repeat runs, not every such curve was filed as active; the % refers to the signal ratio). Summed up: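 Fluorescence from a beta-lactamase FRET substrate (LiveBLAzer B/G, 2 h, room temperature) measured inhibition of R1881-stimulated signaling in GeneBLAzer AR-UAS-bla HEK293 cells exposed to compound for 16 h at 37C.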
Androgen receptor (Homo sapiens), sequence (P10275 whole entry, looked up): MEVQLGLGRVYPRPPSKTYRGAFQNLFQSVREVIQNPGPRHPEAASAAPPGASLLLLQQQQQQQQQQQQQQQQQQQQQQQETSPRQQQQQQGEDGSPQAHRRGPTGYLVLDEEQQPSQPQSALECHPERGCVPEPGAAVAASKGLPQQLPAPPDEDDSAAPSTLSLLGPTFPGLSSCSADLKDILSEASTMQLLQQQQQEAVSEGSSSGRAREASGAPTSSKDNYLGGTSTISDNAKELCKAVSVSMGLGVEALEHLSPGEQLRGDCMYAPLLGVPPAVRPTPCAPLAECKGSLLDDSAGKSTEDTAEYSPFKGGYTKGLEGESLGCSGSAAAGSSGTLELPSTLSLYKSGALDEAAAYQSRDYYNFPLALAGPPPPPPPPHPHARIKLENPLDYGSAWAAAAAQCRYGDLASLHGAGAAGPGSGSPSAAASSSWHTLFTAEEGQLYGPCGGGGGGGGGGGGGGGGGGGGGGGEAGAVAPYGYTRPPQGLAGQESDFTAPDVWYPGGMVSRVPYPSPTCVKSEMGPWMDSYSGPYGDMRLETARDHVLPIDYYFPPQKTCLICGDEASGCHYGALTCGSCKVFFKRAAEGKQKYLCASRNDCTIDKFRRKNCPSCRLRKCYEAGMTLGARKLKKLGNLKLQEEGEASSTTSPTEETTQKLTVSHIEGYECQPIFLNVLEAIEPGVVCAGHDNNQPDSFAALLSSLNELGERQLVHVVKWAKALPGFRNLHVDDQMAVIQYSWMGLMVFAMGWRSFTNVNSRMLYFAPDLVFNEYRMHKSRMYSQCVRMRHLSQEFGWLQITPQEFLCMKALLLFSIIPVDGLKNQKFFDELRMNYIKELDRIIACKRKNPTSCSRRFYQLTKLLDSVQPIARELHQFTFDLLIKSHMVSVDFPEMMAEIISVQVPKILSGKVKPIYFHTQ

Test [19] shares this target. Description: qHTS assay to identify small molecule agonists of the androgen receptor (AR) signaling pathway using the MDA cell line (AID 743040; also: nearly all actives have a fitted effect of over 20% in size). Summed up: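 MDA-kb2 breast carcinoma cells stably carrying an MMTV-driven luciferase reporter (AR- and GR-responsive) were seeded and held 5 h at 37C, 0% CO2, then exposed to compounds in DMSO for 16 h. Luminescence was read 30 min after ONE-Glo addition.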

Test [20] shares this target. Put plainly: qHTS assay to identify small molecule antagonists of the androgen receptor (AR) signaling pathway using the MDA cell line (AID 743042; also: nearly all actives have a fitted effect of over 55% in size). Summed up: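 MDA-kb2 cells (human breast carcinoma, stably carrying an MMTV-luciferase reporter responsive to AR and GR) were plated at 3,000 cells/well and preincubated 5 hr at 37C, then given compound plus R1881 agonist for 16 h. ONE-Glo luminescence was read.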

The structures appear in SMILES notation. Unmarked numbers belong to inactive results. Results filed as inconclusive are left out. The source made the active and inactive calls. Unless noted, calls follow the shape of the dose curve; as a rule, active = well fitted curve in the direction sought with a large enough effect in the repeat runs; inconclusive = weak or mixed curves; inactive = no such curve, though single readings can be large; an effect the other way counts as inactive or inconclusive.

Glucocorticoid receptor (Homo sapiens), sequence (P04150 whole entry, looked up): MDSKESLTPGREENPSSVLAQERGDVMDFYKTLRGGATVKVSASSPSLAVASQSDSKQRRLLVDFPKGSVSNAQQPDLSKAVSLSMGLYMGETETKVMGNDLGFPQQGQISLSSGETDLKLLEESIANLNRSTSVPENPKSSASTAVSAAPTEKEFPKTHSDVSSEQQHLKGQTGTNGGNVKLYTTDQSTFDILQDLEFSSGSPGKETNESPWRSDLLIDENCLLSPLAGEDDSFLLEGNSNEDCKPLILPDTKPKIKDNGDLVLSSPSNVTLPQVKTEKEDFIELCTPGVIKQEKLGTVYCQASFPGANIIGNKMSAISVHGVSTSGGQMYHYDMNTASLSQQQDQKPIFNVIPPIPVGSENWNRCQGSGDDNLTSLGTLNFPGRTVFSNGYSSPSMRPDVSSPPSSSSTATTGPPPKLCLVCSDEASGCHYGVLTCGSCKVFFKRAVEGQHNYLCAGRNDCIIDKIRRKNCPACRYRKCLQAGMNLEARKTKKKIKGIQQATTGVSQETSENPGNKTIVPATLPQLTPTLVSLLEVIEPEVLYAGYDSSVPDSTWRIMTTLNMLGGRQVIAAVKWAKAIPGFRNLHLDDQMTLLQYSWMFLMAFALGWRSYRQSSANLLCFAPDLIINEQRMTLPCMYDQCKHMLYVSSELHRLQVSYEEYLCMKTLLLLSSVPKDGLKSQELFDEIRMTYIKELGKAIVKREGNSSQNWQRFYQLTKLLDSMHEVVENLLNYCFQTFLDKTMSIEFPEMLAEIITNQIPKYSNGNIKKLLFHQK

As for `CCNCCO`, the outcome in [1], in test [2], in test [3], in test [4], in test [5] and in [6] was inactive. For the same compound, the call in test [7], in test [10] and in test [14] was inactive. Besides, the Potency entry in test [8], in [9], in [11], in [12], in test [13] and in test [15] was “inactive” throughout. Moreover, the Potency entry in [16] was “inactive”.

Take `C=CCc1cc(OC)c(O)c(C(=O)NCCO)c1`: the call in test [1], in test [2], in [3], in [4], in [5] and in test [6] was inactive. The outcome in test [17], in test [10] and in test [14] was inactive. The Potency entry in test [8], in test [9], in test [11], in test [12], in [13] and in test [15] was “inactive” in each case. Besides, the Potency entry in test [16] is “inactive”.

Take `Cc1ncc(CO)c(CN)c1O`: the compound was classed as inactive in [1], in test [2], in test [3], in [4], in test [5] and in [6]. Further, the result in test [7], in test [10] and in test [20] was inactive. Moreover, the Potency entry in [11], in test [12], in test [13], in test [18], in test [19] and in [15] was “inactive” throughout. Moreover, the Potency result in test [16] was “inactive”.

`CCCCCCCCc1ccc(S(=O)(=O)O)cc1`: the call in [1], in test [2], in test [3], in test [4], in [5] and in test [6] was inactive. The compound was called inactive in [17], in test [10] and in test [14]. Besides, the Potency entry in test [8], in test [9], in test [11], in test [12], in test [13] and in [15] was “inactive” in each case. Moreover, the Potency entry in test [16] was “inactive”.

Turning to `O=C1CCCCCCCCCCC(=O)OCCO1`, the compound was called inactive in test [1], in test [2], in test [3], in test [4], in [5] and in test [6]. Besides, the compound was called inactive in [7], in test [10] and in [14]. Further, the Potency entry in [9], in test [11], in [12], in test [13] and in test [16] was “inactive” in each case.

For the compound `COc1ccccc1N1CCN(CCCNc2cc(=O)n(C)c(=O)n2C)CC1`, the result in test [1], in test [2], in [3], in test [4], in [5] and in test [6] was inactive. The call in test [7] and in test [14] was inactive. Also, the Potency entry in [11], in test [12], in [13], in test [15] and in [16] was “inactive” in each case.

Take `CCOC(=O)C(Br)c1ccccc1` (stereo unspecified): the compound was called inactive in [1], in test [2], in [3], in [4], in [5] and in test [6]. Besides, the compound was classed as inactive in [7], in [10] and in test [14]. Moreover, the Potency result in test [11], in test [13], in test [15] and in test [16] was “inactive” in each case.

Turning to `CN1CCN(c2c(F)cc3c(=O)c(C(=O)O)cn(CCF)c3c2F)CC1`, the compound was called inactive in test [1], in test [2], in test [3], in [4], in [5] and in [6]. Moreover, the outcome in [7], in test [10] and in test [14] was inactive. Besides, the Potency entry in [8], in test [9], in test [15] and in [16] was “inactive” throughout.

In the case of `CCCCCCCCCC#N`, the compound was classed as inactive in test [1], in test [2], in test [3], in test [4], in test [5] and in [6]. Further, the result in test [17], in [10] and in [14] was inactive. Moreover, the Potency entry in test [8], in test [9], in test [11], in test [12], in test [13] and in test [15] was “inactive” throughout. Moreover, in [16], the Potency result is “inactive”.

In the case of `Nc1cccc(S(=O)(=O)O)c1`, the compound was called inactive in test [1], in test [2], in test [3], in test [4], in [5] and in [6]. The call in test [7], in test [14] and in [20] was inactive. Moreover, the Potency entry in test [11], in test [12], in test [13], in test [18], in test [19] and in test [15] was “inactive” each time. Also, the Potency result in [16] is “inactive”.

Turning to `CCN(CC)CC1CCCCN1CC(=O)N1c2ccccc2C(=O)Nc2cccnc21` (stereo unspecified), the result in test [1], in [2], in [3], in test [4], in test [5] and in test [6] was inactive. The call in test [7], in test [17] and in test [14] was inactive. Also, the Potency result in [11], in test [12], in test [13] and in [16] was “inactive” in each case.

For `O=C(O)[C@@H]1CSCN1`, the outcome in test [1], in [2], in test [3], in test [4], in test [5] and in test [6] was inactive. The compound was classed as inactive in [7] and in test [14]. Moreover, the Potency result in [8], in [9], in test [12], in test [13], in [15] and in test [16] was “inactive” throughout.

As to `O=c1[nH]c(=O)n([C@H]2C[C@H](O)[C@@H](CO)O2)cc1C(F)(F)F`, the outcome in test [1], in test [2], in test [3], in test [4], in test [5] and in test [6] was inactive. Further, the call in test [7], in test [10] and in test [14] was inactive. Further, the Potency entry in [8], in test [15] and in test [16] was “inactive” each time. In addition, the Potency is 944 nM (active) in test [11], 133 nM (active) in [12] and 188 nM (active) in test [13].
